Test results published in PubChem BioAssay (EPA / NIEHS).
Activity calls are given as the source filed them. How the source made its calls: active means hit-call score of the fitted dose curve at least 0.9, where 1 is the maximum; inactive means score below 0.9.

assay: ATG_ISRE_CIS: Attagene CIS-FACTORIAL HepG2 Assay for human Interferon Regulatory Factor 1 (IRF1) binding to an Interferon-Stimulated Response Element (ISRE) (AID 2282948); settings: HepG2 ISRE cis-reporter (Attagene), mRNA transcription readout; actives raise or lower the signal
Experimental: ATG_CIS is a cell-based, multiplexed-readout assay that uses HepG2, a human liver cell line, with measurements taken at 24 hours after chemical dosing in a 24-well plate.ATG_ISRE_CIS is one of 52 assay component(s) measured or calculated from the ATG_CIS assay. It is designed to make measurements of mRNA induction, a form of inducible reporter, as detected with fluorescence intensity signals by Reverse transcription polymerase chain reaction (RT-PCR) and Capillary electrophoresis technology.Data from the assay component ATG_ISRE_CIS was analyzed into 1 assay endpoint. This assay endpoint, ATG_ISRE_CIS, was analyzed with bidirectional fitting relative to DMSO as the negative control and baseline of activity. Using a type of inducible reporter, measures of mRNA for gain or loss-of-signal activity can be used to understand the reporter gene at the transcription factor-level as they relate to the gene IRF1. Furthermore, this assay endpoint can be referred to as a primary readout, because this assay has produced multiple assay endpoints where this one serves a reporter gene function. To generalize the intended target to other relatable targets, this assay endpoint is annotated to the dna binding intended target family, where the subfamily is interferon regulatory factors.
Human liver HepG2 cells are transiently transfected with multiple reporter transcription units (MRTUs) in 6-well plates using FuGene 6 reagent (Roche; 3 ml FuGene/1 mg DNA). The MRTU constructs are regulated by a cis-regulating element (promoter). […] A major difference between the CIS and TRANS system is that in CIS activities of endogenous TFs are measured, whereas the TRANS assay evaluates changes in activities of exogenous, chimeric NR-Gal4 proteins. […] At the end of 24 hour incubation, total RNA was isolated using TriZol reagent (Invitrogen). The isolated RNA is then reverse-transcribed using oligo(dT) primer and Mo-MLV reverse transcriptase (Invitrogen) with DNAse I (Ambion) treatment for 30 min. The one-tenth of the produced cDNA was amplified by PCR using Taq DNA polymerase (Invitrogen) and two reporter sequence-specific primers. The PCR products were fluorescently labeled by primer extension with 6-arboxyfluorescein (6-FAM) 5'-labeled reporter sequence-specific primer (2 min at 95 C, 20 s at 68 C and 10 min at 72 C) and these products were digested with 5U of HpaI (New England Biolabs) for 2h at 37 C. The fragments were purified using Qiaquick PCR columns (Qiagen), analyzed on an ABI 3130xL genetic analyzer (Applied Biosystems) with peak positions identified by using a set of X-rhodamine (ROX)-labeled MapMarker1000 molecular weight standards (BioVentures). The raw capillary electrophoresis data was processed using Attagraph software (Attagene).

Structure (SMILES) | outcome | AC50
CCCCC(CC)COC(=O)c1ccc(C(=O)OCC(CC)CCCC)c(C(=O)OCC(CC)CCCC)c1 (stereo not given) | inactive | –
Cn1cc(-c2ccccc2)c(=O)c(-c2cccc(C(F)(F)F)c2)c1 | – | 61.1 µM (active)
CC(C)(C)OOC(C)(C)CCC(C)(C)OOC(C)(C)C | inactive | –
Cc1cc(N=Nc2ccccc2C)ccc1N | inactive | –
ClCCOCCCl | inactive | –
CC(C)(C)OOC(=O)c1ccccc1 | inactive | –
O=[N+]([O-])c1ccc(Oc2ccc(Cl)cc2Cl)cc1 | inactive | –
c1ccc2c(c1)-c1cccc3cccc-2c13 | inactive | –
CNC(=O)Oc1cccc2c1OC(C)(C)C2 | inactive | –
O=C(Oc1ccc(Br)cc1)N1CCN2CCC1CC2 | inactive | –
O=C(Nc1ccccc1)c1ccccc1I | inactive | –
O=P(OCCCl)(OCCCl)OCCCl | inactive | –
[Cl-].[Cl-].[Hg+2] | inactive | –
c1ccc(NNc2ccccc2)cc1 | inactive | –
Nc1ccc(Cl)cc1N | inactive | –
[As]#[In] | inactive | –
CC(O)CCO (stereo not given) | inactive | –
N#CC(Br)Br | inactive | –
Nc1cc(Cl)cc(C(=O)O)c1Cl | inactive | –
Cc1ccc([N+](=O)[O-])cc1 | inactive | –

Structure (SMILES) | outcome | AC50
CC(C)N(Cc1ccccc1)C(=O)C(C)(C)C | inactive | –
CC(C)COC(=O)c1ccccc1C(=O)OCC(C)C | – | 167 µM (active)
c1ccc2c(c1)oc1ccccc12 | inactive | –
Cc1ccc(N)c(N)c1 | inactive | –
Brc1ccc(Oc2ccccc2)cc1 | – | 100 µM (active)
Cc1cccc(N)c1N | inactive | –
CCC12COCN1COC2 | inactive | –
O=C1CCCO1 | inactive | –
C[N+](C)(C)CC1CO1 (stereo not given) | inactive | –
OCCCBr | inactive | –
CCCCCCCCCCCCCN1CC(C)OC(C)C1 (stereo not given) | inactive | –
COC(=O)c1ccccc1N | inactive | –
C=CCc1ccc2c(c1)OCO2 | inactive | –
CN(C)c1ccc(C(=O)c2ccc(N(C)C)cc2)cc1 | inactive | –
CCOC(=O)[C@]1(c2ccccc2)Oc2ccccc2[C@@H]1N | – | 33 µM (active)
CC(C)(OOC(C)(C)c1ccccc1)c1ccccc1 | – | 100 µM (active)
CCCCCCCCn1sccc1=O | – | 17.6 µM (active)
Nc1ccc([N+](=O)[O-])cc1 | inactive | –
COc1cc(C=O)cc2c1[C@H](COC(N)=O)[C@]1(OC(C)=O)ON2C[C@H]2[C@@H]1N2C(C)=O | – | 0.54 µM (active)
CO[C@@H]1[C@H](OC(=O)NC(=O)CCl)CC[C@]2(CO2)[C@H]1[C@@]1(C)O[C@@H]1CC=C(C)C | inactive | –
